DT40 TDP1 no CPT: qHTS for Inhibitors of human tyrosyl-DNA phosphodiesterase 1 (TDP1): qHTS in cells in absence of CPT. AID 686978, 2013. Potency, µM (top dose mostly 46.2 µM), for the others: at the top dose activity change, negative = growth inhibition, usual class: inhibitors. DT40 Tdp1-/- hTDP1 cells, no CPT, ATP luminescence, 48 h. actives 15% (n = 420,000); also: nearly all actives have a fitted effect of over 55% in size
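Seeded 400 DT40-hTDP1 cells/well (vehicle DMSO, no 20 nM CPT); pinned compounds; ≥48 hr at 37 °C; CellTiter-Glo luminescence as viability measure.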
TDP1 cell CPT: qHTS for Inhibitors of human tyrosyl-DNA phosphodiesterase 1 (TDP1): qHTS in cells in presence of CPT. chicken DT40 Tdp1-/-;hTDP1 cells + 20 nM CPT, ATP luminescence, 48 h. Potency, µM (titrated, usually from 46.2 µM), for inactives: at the highest dose activity change, negative = growth inhibition, actives largely listed as inhibitors. actives 12% (n = 420,000); also: nearly all actives have a fitted effect of over 55% in size
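Chicken DT40 Tdp1-/- cells stably complemented with human TDP1 were seeded at 400 cells/well in medium containing 20 nM camptothecin, exposed to pin-transferred compounds, and grown at 37 °C for at least 48 hr. Viability was read as ATP luminescence.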
HT1080 IDH1KD tx: qHTS for induction of synthetic lethality in tumor cells producing 2HG: qHTS for the HT-1080-IDH1KD cell line. HT-1080 IDH1 knockdown viability, ATP luminescence, 48 h. AID 686971, 2013. actives 2% (n = 360,000). Potency, µM (top dose mostly 46.1 µM), for inactives: at the highest dose activity, negative = toxicity, actives largely listed as cytotoxic;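 also: 0% = DMSO wells and -100% = cell-free medium wells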
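In this qHTS, HT-1080 cells depleted of IDH1 are exposed for 48 h at 37 °C to compound titrations. Toxicity is scored from CellTiter-Glo luminescence, with DMSO as full viability and medium alone as none.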
HT1080NT lethal: qHTS for induction of synthetic lethality in tumor cells producing 2HG: qHTS for the HT-1080-NT fibrosarcoma cell line | HT-1080-NT fibrosarcoma viability, CellTiter-Glo ATP luminescence, 48 h | Potency, µM (top dose mostly 46.1 µM), without a hit: at the highest dose activity, negative = less viability, most hits filed as cytotoxic | actives 1.6% (n = 360,000);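 also: NT is the 2HG producing partner of a matched IDH1 knockdown line; 0% = DMSO-treated cells and -100% = media-only wells without cells; nearly all actives have a fitted effect of over 55% in size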
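Luminescent CellTiter-Glo readout after 48 hours of compound exposure at 37 degrees C defined viability of HT-1080-NT cells. Activity was normalized to DMSO wells and cell-free media wells; concentration-response curves were fitted and assigned curve classes.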
KB-3-1 tox: qHTS assay for MDR1-selective chemotherapeutics: Primary screen using the parental adenocarcinoma cell KB-3-1; AID 1347075, 2019; KB-3-1 viability, CellTiter-Glo ATP luminescence, 72 h; Potency, µM (titrated, usually from 46.1 µM), most hits filed as cytotoxic; actives 1.4% (n = 400,000); also: nearly all actives have a fitted effect of over 60% in size
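72 h, 37 °C compound treatment of KB-3-1 parental cells; CellTiter-Glo added, 10 min, luminescence read. Data corrected against DMSO-only plates and normalized before curve fitting.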
KB-V1 cytotox: qHTS assay for MDR1-selective chemotherapeutics: Primary screen using the drug-selected MDR subline cells KB-V1 | actives 3.4% (n = 400,000) | KB-V1 MDR cells viability, CellTiter-Glo, 72 h | Potency, µM (doses to about 46.1 µM), hits mostly cytotoxic; also: nearly all actives have a fitted effect of over 60% in size
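Cells of the MDR subline KB-V1 are plated, dosed with compound at multiple concentrations, and incubated 72 h at 37 degrees C; CellTiter-Glo is then added and luminescence read after 10 min.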
An asterisk follows results filed as active; i = inactive; u = inconclusive; x = not tested or not shown; [ ] = dose if it differs, or a comment. This is a sample that favours compounds with a hit; in the whole collection about 19% have one here. Calls follow the shape of the dose curve; as a rule, active = well fitted curve in the direction sought with a large enough effect; inconclusive = small, poorly fitted or top-dose-only effect, or another doubt; inactive = no such curve, though single readings can be large; an effect the other way counts as inactive or inconclusive. Unless noted, % is scaled to controls: 0 for no effect and ±100 for the full control effect; potency is read from the fitted curve at half-maximal effect.

SMILES	DT40 TDP1 no CPT	TDP1 cell CPT	HT1080 IDH1KD tx	HT1080NT lethal	KB-3-1 tox	KB-V1 cytotox
N#CC(C#N)=Cc1ccc(OCC(=O)N2CCOCC2)cc1	u	21µM*	-3%	1%	i	i
Cc1cccc(NC(=O)c2sc3nc(-c4ccccc4)cn3c2C)n1	u	u	-18%	-5%	i	21µM*
CCN(CC)CCNC(=O)c1ccc(NC(=O)c2ccc(Cl)c(S(=O)(=O)N3CCCCCC3)c2)cc1	u	u	21µM*	u	u	i
CCCCCCCCCCCC(=O)OCC(O)CO (centres undefined)	-22%	-3%	x	x	x	x
S=C(NCCc1ccccc1)N/N=C/c1c(Cl)cccc1Cl	16µM*	u	-11%	-8%	i	i
COc1ccc(/C=N/NC(=O)c2nc(Cl)c(Cl)c(N)c2Cl)cc1COc1ccccc1F	u	23µM*	-23%	-18%	i	i
Clc1ccc(N2O[C@H]3C=C[C@@H]2C3)nc1	u	21µM*	-6%	1%	i	i
Cc1ccc(C(=O)Nc2cccc(C(=O)N3CCOCC3)c2)cc1	-1%	-19%	3%	-1%	i	i
CSC1=N/C(=C\c2ccc(Cl)cc2)C(=O)N1N(C)C	23µM*	u	-17%	-2%	i	i
Cc1cccc(N2CCN(C(=O)c3ccc4c(c3)c(C)c(C)n4C)CC2C)c1 (centres undefined)	21µM*	16µM*	u	-26%	i	i
COc1ccc(-c2csc(NC(=O)CN3C(=O)C4CCCCC4C3=O)n2)cc1OC (centres undefined)	-28%	-1%	-6%	6%	i	u
Cc1nc2nc(SCc3c(F)cccc3Cl)nn2c(C)c1Cc1ccccc1	8.2µM*	13µM*	x	x	x	x
Cc1nc(Nc2ccc(S(N)(=O)=O)cc2)sc1-c1ccccc1	18µM*	u	u	u	i	i
Cc1cccc(NC(=O)c2oc(=O)c3ccccc3c2-c2ccccc2)c1C	12µM*	10µM*	u	-15%	i	10µM*
Cc1cccc(C(=O)N2CCNC(=O)C2CC(=O)Nc2ccc(F)cc2)c1 (centres undefined)	4%	6%	x	x	i	i
Cc1ccc(S(=O)(=O)CCC(=O)OCC(=O)N(Cc2ccccc2)C(C)C)cc1	-2%	13%	6%	11%	i	i
COc1cccc(C(c2cccc(OC)c2)c2ccccc2C(=O)O)c1	-20%	16%	14%	7%	i	i
Nc1nc(=S)c2ncn([C@@H]3O[C@H](CO)[C@@H](O)[C@H]3O)c2[nH]1	1.8µM*	1.6µM*	0.92µM*	1.5µM*	u	0.92µM*
O=C(Cn1cnc2c(nnn2Cc2ccc(Cl)cc2)c1=O)N1CCCc2ccccc21	u	u	3%	16%	i	i
CC(C)c1ccc(/C=C2\SC(=O)N(CC(=O)NC3CCS(=O)(=O)C3)C2=O)cc1 (centres undefined)	16µM*	23µM*	u	-5%	i	i
CC(=O)NCCNc1nc2cc(-c3ccccc3C)sc2c(=O)n1C	-26%	u	-5%	1%	i	i
Cc1ccc2c(/C=C/c3c[nH]c4ccccc34)ccnc2c1C	-103%	-125%	x	x	16µM*	7.3µM*
COc1ccc(C(CCNCc2ccc(OC(C)C)cc2)c2ccccc2OC)cc1 (centres undefined)	16µM*	23µM*	u	u	u	23µM*
O=C(/C=C(\O)c1ccccc1)c1ccccc1O	8.2µM*	16µM*	x	x	x	x
CCCS(=O)(=O)NC(=O)C1(C)CCN(C(=O)c2ccc3ccccc3c2)C1 (centres undefined)	-1%	-8%	-1%	25%	i	i
SMILES	DT40 TDP1 no CPT	TDP1 cell CPT	HT1080 IDH1KD tx	HT1080NT lethal	KB-3-1 tox	KB-V1 cytotox
COc1cccc(OC)c1C(=O)Nc1cccc(-c2nc3cc(C)cc(C)c3o2)c1	7.3µM*	13µM*	x	x	i	u
CCOCCCNC(=O)N1CCN(S(=O)(=O)c2ccc3c(ccn3C)c2)CC1	x	x	x	x	i	i
CC(=O)Nc1cccc(C(=O)OCC(=O)N2CCN(C(=O)COC(=O)c3cccc(NC(C)=O)c3)CC2)c1	-1%	-4%	-5%	-7%	i	i
Cc1nonc1OCC(C)(COc1nonc1C)NC(=O)c1ccc(Cl)cc1	6%	u	-28%	u	u	4.1µM*
COc1ccc(CCN2C(=O)N(c3ccc(F)cc3)C(=O)C2CC(=O)Nc2ccccc2)cc1 (centres undefined)	u	u	x	x	i	i
CSC[C@H]1CN(CCc2ccccc2)C(=O)[C@@H]1CC(=O)Nc1ccc(Br)cc1	u	u	-11%	-5%	i	u
Cc1cccc(N(C)c2nc3ccccc3c3nnc(C)n23)c1	29µM*	u	x	x	i	i
O=C(NCc1ccncc1)[C@@H]1CCCN1C(=O)[C@H]1CCCN1C(=O)c1cccc(Cl)c1	-17%	-28%	-1%	12%	i	i
Cc1c(C(=O)NN2CCOCC2)oc2c1ccc1ccccc12	u	-16%	21%	22%	i	i
CC(C)(C)c1ccc(OCc2cnc(Cl)s2)cc1	u	-29%	0%	-13%	i	i
CC(=O)c1ccc(F)c(-c2cc(C)cc3c2OC(CNC(=O)C[C@@H]2C[C@@H](C)NC(=S)N2)C3)c1 (some centres undefined)	-18%	-13%[9.04 µM]	x	x	x	x
Cc1cc(NCCCN2CCOCC2)n2nc(C)c(-c3ccccc3)c2n1	16µM*	16µM*	-22%	-24%	u	u
Nc1ncnc2c1ccn2[C@H]1CN(Cc2ccc(Cl)cc2)C[C@@H](CO)O1	13µM*	16µM*	-8%	2%	i	i
COC(=O)c1c(-c2cccs2)csc1NC(=O)c1cc(OC)cc(OC)c1	u	16µM*	x	x	i	i
CCc1ccc(S(=O)(=O)c2cn(Cc3ccccc3)c3cc(F)c(F)cc3c2=O)cc1	u	u	x	x	i	i
COc1ccc(S(=O)(=O)Nc2cccc(-c3ccc(N4CCC(C)CC4)nn3)c2)cc1OC	u	u	x	x	u	i
